GC-A act: GC-A (human) enzyme activation. P16066. HEK293 GC-A cells, cGMP TR-FRET, EC30 ANP; 0% at EC30 ANP, 100% saturating ANP. activation, % at 10 µM. 370,000 compounds, 0.14% hits. AID 1671463; in the data active = activation above about 40%
GC-B act: GC-B (human) receptor activation; activation, % at 10 µM; AID 1920062; HEK293-GC-B cells, CNP EC30, cGMP TR-FRET; 0% at EC30 CNP, 100% saturating CNP; 370,000 compounds, 0.11% hits;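 active = activation at 10 µM reaching about 35% in either raw or pattern-adjusted values, limit read from the data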
MsrA act: activators of bovine methionine sulfoxide reductase A. AID 602163. activation, % at 10.6 µM. 360,000 compounds, 0.3% hits. purified bovine MsrA, absorbance read-out; in the data active = activation above about 7.5%
m5-HT2A agonist: agonists of mouse serotonin 5-HT2A receptor (HTR2A) | CHO-K1 mHTR2A beta-arrestin complementation, luminescence; percent of 30 µM serotonin response | activation, % at 7.6 µM | 360,000 compounds, 0.66% hits;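 active = activation above a run cutoff, the mean activation of all tested compounds plus 3 SD, cut at about 14% in these data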
MsrA inh: inhibits bovine methionine sulfoxide reductase A. purified bovine MsrA, absorbance read-out. inhibition, % at 15.5 µM. 360,000 compounds, 0.75% hits; in the data active = inhibition above about 4.5%
MOR ag counter: activates human mu opioid receptor in HTR2A counterscreen; shares compounds with m5-HT2A agonist; activation, % at 9.3 µM; U2OS OPRM1 beta-arrestin PathHunter, luminescence; DMSO 0%, DAMGO 9.3 µM 100%; 2,300 compounds, 5.3% hits;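 active = mean activation above the mean of DMSO-only wells plus 3 SD, cut at about 0.5% in these data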
m5-HT2A ag conf: mouse HTR2A agonism confirmed; 2,300 compounds, 19% hits; activation, % at 7.6 µM; CHO-K1 PathHunter beta-arrestin recruitment, luminescence; DMSO 0%, 30 µM serotonin 100%; AID 624381; shares compounds with m5-HT2A agonist;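 active = mean activation across triplicates above the hit threshold derived in the original primary screen, cut at about 15% in these data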
Each line names hits and unclear results; the compound was inactive in the other large screens (follow-up assays come after a bar, where shown). This is a sample that favours compounds with a hit; in the whole collection about 1.8% have one here.

CCc1c(C)nn(C(=O)/C(C#N)=C\N(C)C)c1C	m5-HT2A agonist 42 (no result: GC-A act, GC-B act) | MOR ag counter inactive | m5-HT2A ag conf inactive
Cc1ccc(CCNC(=O)CCCn2nc(C)c3c(C)n(-c4ccc(C)cc4)nc3c2=O)cc1	none
COc1ccc(/C=N/NC(=O)c2cccc([N+](=O)[O-])c2)cc1OC(=O)c1ccccc1	none (no result: GC-A act, GC-B act)
O=C(CSc1nc2ccccc2nc1N1CCOCC1)N1CCN(S(=O)(=O)c2cccc([N+](=O)[O-])c2)CC1	none (no result: MsrA act, m5-HT2A agonist, MsrA inh)
COCCC(=O)N1CCc2ccc(NC(=O)c3ccc(C(F)(F)F)cc3)cc2C1	m5-HT2A agonist 31.6 | MOR ag counter 1.2 | m5-HT2A ag conf inactive
Oc1cccc(NC(=S)Nc2ccccc2)c1	m5-HT2A agonist 17.5 | MOR ag counter inactive | m5-HT2A ag conf inactive
COC(=O)CNc1n[nH]c(=S)[nH]c1=O	m5-HT2A agonist 17 | MOR ag counter inactive | m5-HT2A ag conf inactive
CC(C)(C)OC(=O)NCCCCCc1nnc(SCc2c(F)cccc2Cl)o1	none
Cc1onc(-c2c(Cl)cccc2Cl)c1C(=O)N1CCSCC1	none
COc1cccc(CN2CCN(C(=S)NCc3ccc(Cl)cc3)CC2)c1	m5-HT2A agonist 29 | MOR ag counter 0.8 | m5-HT2A ag conf 25
O=C(Nc1ccc(F)cc1)OC1CC2CC1[C@H]1CCCCN1C2 (stereo not given in full)	none (no result: MsrA act, m5-HT2A agonist, MsrA inh)
COCCNC(=S)N(C)[C@H]1C[C@H]2c3[nH]c4ccccc4c3CCN2C(=O)[C@H]1[C@H](C)O	none (no result: MsrA act, m5-HT2A agonist)
C[C@H](CO)N1C[C@H](C)[C@@H](CN(C)CC2CC2)Oc2c(NC(=O)Cc3ccccc3)cccc2C1=O	m5-HT2A agonist 16 | MOR ag counter inactive | m5-HT2A ag conf inactive
Cc1ccc(NCc2ccccc2O)c(C)c1	none
Cc1ccc(NC(=O)COC(=O)CN2C(=O)NC(C)(C)C2=O)cc1S(=O)(=O)N1CCOCC1	m5-HT2A agonist 24 | MOR ag counter inactive | m5-HT2A ag conf inactive
Cc1ccc(-c2cc(C(=O)O)c3sc(N4CCCCC4)nc3n2)cc1	none
CCOC(=O)C1CCN(Cc2cnc(Oc3ccc(C(C)(C)C)cc3)s2)CC1	m5-HT2A agonist 19 | MOR ag counter inactive | m5-HT2A ag conf 39
Cc1ccc(C)c(N(C(=O)CCC(=O)Nc2cc(C)on2)C(C(=O)NC2CCCC2)c2ccco2)c1 (stereo not given)	m5-HT2A agonist 17 | MOR ag counter inactive | m5-HT2A ag conf inactive
CCOc1ccc(NC(=O)C2CCCN2S(=O)(=O)c2ccc3c(c2)C(C)(C)C(=O)N3C)cc1 (stereo not given)	none
COc1ccc(C(C(=O)N(C)C2CCCC2)N(Cc2ccc(F)cc2)C(=O)c2csc(-c3ccccc3)n2)cc1OC (stereo not given)	none (no result: MsrA act, m5-HT2A agonist, MsrA inh)
O=C(NCc1ccco1)C(=O)NN=Cc1ccccc1O	none (no result: MsrA act, m5-HT2A agonist)
CC(=O)C1=C(C)NC(=O)NC1c1ccc(Cl)cc1 (stereo not given)	m5-HT2A agonist 17.3 | MOR ag counter inactive | m5-HT2A ag conf inactive
CCOC(=O)c1ccc2c(c1)n(CC)c(C)[n+]2CC	none
CCCS(=O)(=O)NC(=O)C1(C)CCN1C(=O)Cc1ccc(-c2ccccc2)cc1 (stereo not given)	m5-HT2A agonist 17 | MOR ag counter inactive | m5-HT2A ag conf inactive
CC(C)(C)[C@H](NC(=O)c1cc(Cl)cc(Cl)c1)C(=O)N1CCC[C@H]1C(=O)N[C@H](C#N)CC(=O)O	none (no result: MsrA act, m5-HT2A agonist, MsrA inh)
COc1ccc(Nc2nc(-c3cccs3)nc3ccccc23)c(OC)c1	none
Cc1cc(C)n(-c2nnc(C)n2/N=C/c2ccccc2O)n1	none
COc1ccccc1OCCn1ccnc1	m5-HT2A agonist 16 | MOR ag counter inactive | m5-HT2A ag conf inactive
O=S1(=O)c2ccc(Br)cc2OC[C@@H](Cc2ccccc2)N1Cc1cn(Cc2ccc(F)cc2)nn1	none (no result: MsrA act, m5-HT2A agonist, MsrA inh)
CN(C)CCCO[C@@H]1[C@H]2OC(C)(C)O[C@H]2O[C@@H]1[C@H](O)CO	none
Cc1ccc(S(=O)(=O)Nc2c(C)n(C)n(-c3ccccc3)c2=O)cc1C(=O)OCC(=O)N1CCCC(C)C1 (stereo not given)	m5-HT2A agonist 16 | MOR ag counter inactive | m5-HT2A ag conf inactive
CC(C)(CCc1ccccn1)C(=O)C(CCc1ccccn1)CCc1ccccn1	m5-HT2A agonist 14 | MOR ag counter inactive | m5-HT2A ag conf 33
CCCCCCCCN1C(=O)[C@@H](CC(=O)NCc2ccc(C)o2)C[C@@]2(C(=O)OC)C1=C[C@H](C(C)C)O[C@@H]2C1CC1	none (no result: MsrA act, m5-HT2A agonist, MsrA inh)
Cc1cc(C)cc(N(C(=O)CCC(=O)Nc2cc(C)on2)C(C(=O)NC2CCCC2)c2ccco2)c1 (stereo not given)	none
S=C(NC1CCCCC1)N1CCN(Cc2ccccc2Cl)CC1	m5-HT2A agonist 16.9 | MOR ag counter inactive | m5-HT2A ag conf inactive
COc1ccc(N2CCN(CCCNC(=O)COc3ccc(C)cc3)CC2)cc1	none (no result: MsrA act, m5-HT2A agonist, MsrA inh)
CCn1c(C2CC(=O)N(Cc3ccccc3)C2)nc2ccccc21 (stereo not given)	m5-HT2A agonist 41 | MOR ag counter inactive | m5-HT2A ag conf inactive
CC(=O)N1Cc2ccccc2CC1C(=O)NCc1ccccc1F (stereo not given)	m5-HT2A agonist 16 | MOR ag counter inactive | m5-HT2A ag conf inactive
COC(=O)C1CN(Cc2ccc(Cl)cc2)CCS(=O)(=O)N1Cc1cn(Cc2ccc(F)cc2)nn1 (stereo not given)	none (no result: MsrA act, m5-HT2A agonist, MsrA inh)
O=C(NCc1ccccc1)C(c1ccccc1)N(C(=O)c1csnn1)C1CC1 (stereo not given)	none
COc1cc(NC(=O)c2c(F)c(F)c(OC)c(F)c2F)ccc1NC(=O)c1cccs1	m5-HT2A agonist 16.2 | MOR ag counter inactive | m5-HT2A ag conf inactive
Cc1cc(-c2cccs2)c2c(n1)sc1c(=O)[nH]c(=O)[nH]c12	m5-HT2A agonist 17 | MOR ag counter inactive | m5-HT2A ag conf inactive
CCOc1ccc(-n2c(SCC(=O)Nc3cccc4ccccc34)nnc2-c2ccccc2)cc1	none (no result: MsrA act, m5-HT2A agonist, MsrA inh)
CSc1nc(C)cc(Oc2ccc(OCC(N)=O)nn2)n1	none
Cc1cc(C)c(CN2CCN(C(=O)Cn3cnc4c(NCc5ccccc5)ncnc43)CC2)c(C)c1	m5-HT2A agonist 22 | m5-HT2A ag conf inactive
O=C(CN1CCN(Cc2ccccc2F)C1=O)NCCc1ccc(Cl)cc1	m5-HT2A agonist 16 | MOR ag counter inactive | m5-HT2A ag conf inactive
CCOc1ccc(N2C(=O)CC(N(CCc3ccc(OC)cc3)C(=O)/C=C/C(=O)O)C2=O)cc1 (stereo not given)	m5-HT2A agonist 16.8 | MOR ag counter inactive | m5-HT2A ag conf inactive
O=C(Nc1ccc(C(O)(C(F)(F)F)C(F)(F)F)cc1)c1ccc(F)cc1Cl	none (no result: MsrA act, m5-HT2A agonist, MsrA inh)

Compound activity as filed in PubChem.
